From PubChem
A selection: hits, their analogues and other compounds. The true share with any hit is near 4.8%.
TGFb SMAD3 inh: inhibitors of TGF-b signaling; AID 588855; HepG2 CAGA-GFP TGF-b/SMAD3 reporter, GFP fluorescence, 18 h; TGF-beta stimulated, 500 pg/mL final; 1.2% of 410,000 active; Potency, µM (doses to about 46.1 µM), hits mostly inhibitors; also: nearly all actives have a fitted effect of over 65% in size
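TGF-beta reporter screen: HEPG2 CAGA-GFP, 1% FBS, 500 pg/mL TGF-beta final, 18 h; per-cell GFP summed per well; curves fitted and categorized by class.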
HepG2 viability: HepG2 cytotoxicity, counter-screen for TGF-b inhibitors | HepG2 CAGA-GFP viability, ATP luminescence, 18 h | Potency, µM (series often up to 46.1 µM), actives largely listed as cytotoxic | 0.76% of 410,000 active
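HepG2 CAGA-GFP cells (1000/well, DMEM with 1% FBS) received compound, then TGF-beta at 500 pg/mL final, and were incubated 18 hours at 37 degrees C. Viability was read by CellTiter-Glo luminescence. Media-only wells were set as complete cell-killing and DMSO as no toxicity.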
D3 antag: D3 dopamine receptor (human) antagonism | P35462 | D3R cells, DiscoveRx beta-arrestin luminescence, antagonist mode; active compounds read low | max response, negative = inhibition, % | 2.5% of 360,000 active | AID 652054; in the data active = max response below about -50%; inconclusive = no clear call, values can overlap the other calls
Target sequence (P35462 whole entry, looked up): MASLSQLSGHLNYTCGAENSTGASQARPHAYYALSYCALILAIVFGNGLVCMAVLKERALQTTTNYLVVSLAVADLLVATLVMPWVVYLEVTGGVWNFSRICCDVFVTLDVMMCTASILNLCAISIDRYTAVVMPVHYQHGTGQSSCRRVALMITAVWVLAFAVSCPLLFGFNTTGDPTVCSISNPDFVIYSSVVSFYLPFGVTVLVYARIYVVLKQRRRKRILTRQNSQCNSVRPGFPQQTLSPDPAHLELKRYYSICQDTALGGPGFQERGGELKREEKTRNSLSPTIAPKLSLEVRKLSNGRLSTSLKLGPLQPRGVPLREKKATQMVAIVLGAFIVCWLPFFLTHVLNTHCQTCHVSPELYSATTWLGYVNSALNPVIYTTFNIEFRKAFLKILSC
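Cells plated overnight at 1500 cells/well, then exposed to library compounds with dopamine controls for 90 minutes at 37 degrees C. DiscoveRx reagent added for 30–60 minutes at room temperature; luminescence read, quantitative HTS format.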
D3 ag: D3 dopamine receptor (human) agonism | max activation, % | AID 652048 | P35462 | D3R DiscoveRx beta-arrestin cells, luminescence, 90 min | 0.58% of 410,000 active; in the data active = max activation above about 30%
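Cells at 1500/well, incubated overnight, then treated with pinned compounds (dopamine as control) for 90 min at 37 degrees C. DiscoveRx reagent added for 30 - 60 minutes at room temperature; luminescence read.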
ATXN2 expr inh: inhibitors of ATXN2 expression; HEK-293 ATXN2-luciferase reporter, luminescence, 24 h; Potency, µM (doses to about 57 µM), most hits filed as inhibitors; 0.72% of 360,000 active; also: nearly all actives have a fitted effect of over 55% in size
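ATXN2-luciferase reporter cells (luciferase flanked by upstream and downstream ATXN2 gene portions) were treated 24 h at 37 °C with compounds at up to 57 uM. SteadyGlo luminescence gave expression; GF-AFC fluorescence gave viability.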
ATXN viability: reduces viability in counter-screen for ATXN expression inhibitors; S2 cells (HEK-293 line with an ATXN2-luciferase reporter) viability, CellTiter-Fluor protease fluorescence, 24 h; AID 651635; 0.49% of 400,000 active; Potency, µM (highest dose often 56.7 µM), usual class: cytotoxic; also: nearly all actives have a fitted effect of over 40% in size
A number is an active result; – = inactive; ? = inconclusive; · = not tested or not shown; ! = not confirmed by another sample. Unless noted, calls follow the shape of the dose curve; as a rule, active = well fitted curve in the direction sought with a large enough effect; inconclusive = small, poorly fitted or top-dose-only effect, or another doubt; inactive = no such curve, though single readings can be large; an effect the other way counts as inactive or inconclusive.

SMILES | TGFb SMAD3 inh | HepG2 viability | D3 antag | D3 ag | ATXN2 expr inh | ATXN viability
O=C(Nc1cc(Cl)cc(Cl)c1)c1cc(S(=O)(=O)NC2CCCC2)ccc1F | ? | – | · | – | ? | ?
COc1ccc(OC)c(C2Nc3c(C)cc(C)cc3-c3cc(C)nn32)c1 (configuration not stated) | ? | – | · | – | – | ?
COc1cc(CNc2ccc(O)cc2)cc(Br)c1OCc1ccccc1 | 22.4µM | – | – | – | · | –
COC(=O)c1ccc(NC(=O)c2nc(S(=O)(=O)Cc3cccc(C)c3)ncc2Cl)cc1 | ? | 22µM | -53 | – | ? | 28µM
CCn1nccc1C(=O)Nc1nc2ccccc2n1CCN1CCCCC1 | – | – | -87.2 | – | – | –
C#CCNC(=O)C1=C[C@H](c2ccc(C(F)(F)F)cc2)[C@@H](CCCO)[C@H](OCC)O1 | – | – | – | 34 | – | –
CCN1CCN(Cc2c(C)[nH]c3ccc(OC)cc3c2=O)CC1 | – | – | -53.1 | – | – | –
CCCCCN1C(C(=O)c2ccccc2)=C(OC(=O)CC)c2ccccc2S1(=O)=O | ? | 11µM | · | – | – | ?
O=C(NC(c1ccc(F)cc1)c1cnccn1)C1CCN(CCOc2ccc(Cl)cc2Cl)CC1 (configuration not stated) | ? | – | -71.0 | – | ? | ?
CCC(=O)Nc1ccc2oc(-c3cccc(C)c3)nc2c1 | – | 20µM | – | – | – | –
O=C(c1ccc(F)cc1)N1CCCCC(Sc2nnnn2-c2ccccc2)C1=O (configuration not stated) | – | – | – | – | – | –
COc1ccc(Cl)cc1NC(=O)Cn1nc(Cc2ccncc2)c2ccccc2c1=O | ? | – | · | – | · | ·
COc1cc(OC)c(OC)cc1CNc1sc2c(c1C(=O)Nc1ccccc1OC)CCC2 | – | – | · | – | – | ?
Cc1nc(NCc2c(F)cccc2F)sc1-c1ccn(CCN2CCOCC2)n1 | · | · | · | · | · | –
CCCC1=NN2C(=N)/C(=C\c3cc(C)n(-c4cccc(C)c4)c3C)C(=O)N=C2S1 | – | 3.5µM | – | – | – | –
CC(=O)c1cc2cccc(OC3(C)CCN(Cc4ccc5ccccc5c4)C3)c2o1 (configuration not stated) | ? | – | -70 | – | – | –
OC(CNCC1COc2ccccc2O1)COc1ccc(Cl)cc1 (configuration not stated) | ? | – | -80.3 | – | – | –
C=CCN(CC=C)CC(O)CN(c1cc([N+](=O)[O-])ccc1OC)S(=O)(=O)c1ccccc1 (configuration not stated) | – | – | -84 | – | – | –
Cc1ccc2[nH]c(=O)c(C3C(C#N)=C(N)Oc4c3ccc3cccnc43)cc2c1 (configuration not stated) | 10µM | – | ? | – | ? | ·
O=CNc1cc(-c2cccc(F)c2)cn2c(-c3ccc(F)cc3)cnc12 | ? | – | – | – | – | –
O=C(Cn1nc(Cc2cccnc2)c2ccccc2c1=O)N1CCN(c2ccccn2)CC1 | – | – | – | – | – | –
O=C(NC1CCN(Cc2ccccc2)CC1)c1cccc(Br)c1 | ? | – | -85 | – | – | –
CCn1c(C)nnc1SCC(=O)Nc1cccc(Cl)c1 | – | – | – | – | – | –
Cc1cc(NC2CCCCC2)nc(NCc2ccccc2)n1 | 14µM | – | – | – | ? | ?
CCN1CCCC1CNC(=O)c1cnn(-c2ncc(C)c(-c3ccc(F)cc3)n2)c1C(C)C (configuration not stated) | · | · | · | · | · | –
SMILES | TGFb SMAD3 inh | HepG2 viability | D3 antag | D3 ag | ATXN2 expr inh | ATXN viability
COc1cc2c(NC3CCN(C)CC3)nc(N3CCCN(C)CC3)nc2cc1OCCCCCN | ? | – | · | · | · | ·
CC(Nn1cnnc1)c1cc(Cl)ccc1O (configuration not stated) | – | – | – | – | – | –
CC(=O)Nc1ccccc1-c1nc(CNC(=O)c2ccc(C)cc2)c(C)o1 | · | · | · | · | · | –
O=Cc1cn(CC(=O)N2CCCc3ccccc32)c2ccccc12 | – | – | -56.5 | – | ? | ?
O=C(NNC(=S)Nc1cccc(C(F)(F)F)c1)c1cccc(Cl)c1 | ? | – | – | 44 | ? | ?
COC(=O)c1c(C(=O)OC)c2c(-c3ccccc3)cc3cccc1n32 | – | – | – | 34.2 | · | ·
CN1CCN(Cc2nc3ccccc3c(=O)n2Cc2nc(-c3ccc([N+](=O)[O-])cc3)cs2)CC1 | 16µM | 11µM | – | – | ? | ?
O=C(Nc1c2c(nn1-c1ccc(F)cc1)CS(=O)(=O)C2)c1ccc(S(=O)(=O)N2CCOCC2)cc1 | – | – | -65 | – | – | –
Cc1ccccc1NS(=O)(=O)c1cc(C(=O)NCCC2=CCCCC2)ccc1C | ? | – | – | – | ? | ?
COCCn1c(C)cc(C(=O)CSc2nnc(C)s2)c1C | – | – | – | – | 5.01µM | –
O=C(NCc1ccncc1)c1nc(-c2ccc(C(F)(F)F)cc2)no1 | – | – | – | – | · | –
COc1ccc(Oc2ncc(CN3CCN(c4ccccc4)CC3)s2)cc1 | – | – | – | 35 | – | –
CN(C)c1ccc(/C=C2/C[N+](C)(C)C/C(=C/c3ccc(N(C)C)cc3)C2=O)cc1 | – | 12.6µM | – | – | – | 13.4µM
COC(=O)c1cc(C)nc2c1C(=O)C(=O)C=C2N1CCOCC1 | 4.47µM | 5.01µM | -100.1 | – | 3.55µM | 3.16µM
Cc1ccsc1/C=C/C1=NCCCN1C | – | – | -52.1! | – | – | –
CCc1nnc(NC(=O)c2ccc(S(=O)(=O)N(C)c3ccccc3)cc2)o1 | – | – | – | – | ? | –
CCOc1ccc(NC(=S)Nc2ccc3nsnc3c2)cc1 | – | – | – | – | – | –
O=C(Nc1ccc(CN2CCCCC2)cc1)c1ccc(Br)o1 | – | – | -62 | – | – | –
COc1cccc(N2CCN(C(C)C(=O)NC34CC5CC(CC(C5)C3)C4)CC2)c1 (configuration not stated) | – | – | -53 | – | – | –
Cc1ccccc1N1CCN(CCN2C(=O)CC(=C3c4ccccc4-c4ccccc43)C2=O)CC1 | ? | – | -65 | – | – | –
COc1ccc(-c2cn3c(n2)sc2cc(C(=O)NC(C)C45CC6CC(CC(C6)C4)C5)ccc23)cc1 (configuration not stated) | – | – | · | – | · | ·
Cc1ccc(/C=C2\SC(=S)N(CCCC(=O)Nc3ccccn3)C2=O)cc1 | – | – | – | – | 3.2µM | –
Clc1ccc(NCc2nc3ccccc3n2CCOc2ccccc2)cc1 | ? | – | · | – | – | –
COC(CNC(=O)C1CCCN1C(=O)OCc1ccccc1)OC (configuration not stated) | – | – | – | – | – | –
CC(C)Oc1ccc(-c2nc(-c3cccnc3)no2)cc1 | – | – | · | · | · | ·
O=C(CC1N=C2c3ccccc3N=C(SCc3ccccc3F)N2C1=O)NCc1ccc2c(c1)OCO2 (configuration not stated) | – | – | · | – | – | ?
